This is an account of results in ChEMBL document CHEMBL3988442, “University of Dundee, Small-Polar-MMV Screening Library” (2021).

This assay deals with Shiga toxin 2 (Escherichia coli O157:H7) (UniProt P09385+P09386). In words: E. coli 0.157:H7 Shiga Toxin SOP - stx2 screening assay. It is filed as functional. The arrangement: scale not given: direction of the effect not stated beside the values. The following applies: 30 µM.
For the molecule `c1ccc(-c2nc(CN3CCc4c(ncn4C4CC4)C3)cs2)cc1`, the Percent Effect was -40.4%.
Consider `CCn1ccnc1CN1CCCC(CO)(Cc2cccc(Cl)c2)C1` (stereo not given), for which the Percent Effect is 15.9%.
`COc1ccc(CN2CCOC3(CCCN(c4nnc(C)o4)C3)C2)cc1` (stereo not given): the Percent Effect was found to be 7.44%.
Then `c1cncc(OCc2noc3c2CN(Cc2ccoc2)CC3)c1`, with -31.1%.
In the case of `CC(C)C1CN(C(=O)c2ccc(N3CCCC3)nc2)CCS1` (stereo not given) it was -43%; in that of `O=C(Nc1ncn(CC(=O)N2CCCCCC2)n1)C1CCCO1` (stereo not given), 29.5%.
As to `CN1CC(=O)N(c2ccccc2)CC12CCN(Cc1nccs1)C2` (stereo not given), the Percent Effect was -21.2%.
Turning to `CC(C(=O)N1CCN(c2cnccn2)CC1)n1cncn1` (stereo not given), the Percent Effect came to 2.13%.
Take `COCCN1CCC(CN(CC2CCCO2)C(=O)CCNC(C)=O)CC1` (stereo not given): the Percent Effect was -3.65%.
Then `CN(Cc1ccc(Cl)c(Cl)c1)C(=O)CNC(N)=O`, with 10.2%.
Then `COCC1CN(S(C)(=O)=O)Cc2ncn(CC3CC3)c21` (stereo not given), with -1.74%; and `CN(C)C(=O)[C@@H]1CCO[C@@H]2CCN(CCc3ccccc3)C[C@@H]21`, with 1.17%.
Regarding `CS(=O)(=O)c1ccc(CNCC2CCN(CCO)CC2)cc1`, the Percent Effect was -31.9%.
`O=C(N1CCCCC1)N1CCN(CC(O)c2ccc(F)cc2)CC1` (stereo not given): the Percent Effect is 31.9%.
Turning to `CS(=O)(=O)NC1CCCN(C(=O)NCc2cc[nH]n2)C1` (stereo not given), the Percent Effect turned out to be 2.05%.
Turning to `COCC1c2c(cnn2C)CCN1Cc1ccc(F)cc1` (stereo not given), the Percent Effect is -4.17%.
Then `O=C(NCCn1ccc(-c2ccccn2)n1)c1ccncc1`, with -58.6%; and `O=C(C1CCC1)N1CCN(Cc2ccsc2)[C@H]2CS(=O)(=O)C[C@H]21`, with -39.6%; and `CN(CC(=O)N1CCCC1Cn1cccn1)c1cnccn1` (stereo not given), with -0.699%.
Then `Cc1nc(COCc2cnc3n2CCN(C2CCC2)C3C)cs1` (stereo not given), with -5.21%; and `O=C(c1ccc(F)cc1)N1CCC2(CCCN2CC2CC2)CC1`, with -20.9%.
Take `Cc1cccc(-c2noc(CN3CCc4nn(C)c(=O)cc4C3)n2)c1`: the Percent Effect is -21.4%.
Regarding `CC(C)c1nc(C2CCCN2CC(=O)N2CCc3ccccc32)no1` (stereo not given), the Percent Effect stood at 10.6%.
Then `CC(=O)NCC(=O)N1CCn2cc(CN3CCN(C)CC3)nc2C1`, with -27.6%.
Then `CNC(=O)c1cccc(NC(=O)CN2CCN(S(C)(=O)=O)CC2)c1`, with 1.24%; and `Cn1cnc(S(=O)(=O)NCCCN2CCOCC2)c1Cl`, with 18.7%.
Then `CC1(C)OCC(CNC(=O)c2cnn(-c3cc(Cl)ccc3Cl)c2N)O1` (stereo not given), with 17.5%; and `O=C(NC(Cc1ccsc1)c1nccs1)C1CCOCC1` (stereo not given), with 15.3%; and `CNc1cncc(C2CCCN2Cc2ccccn2)n1` (stereo not given), with -10.2%.
Take `Cc1nnc2n1CCN(C(C(=O)NC1CC1)c1ccccc1)C2` (stereo not given): the Percent Effect amounted to 15.2%.
As for `COCCc1noc(CN2CCCC2Cn2cc(C)cn2)n1` (stereo not given), the Percent Effect was -2.29%.
In the case of `CCc1noc(C(C)N2CCN(Cc3noc(C)n3)CC2)n1` (stereo not given) it was -10.9%; in that of `Cc1nnc(NC(=O)NCc2cccnc2N(C)C)s1`, -16.1%; in that of `Cc1ccc(CN(Cc2ccccn2)C2CC(C)(C)NC(C)(C)C2)s1`, 15.6%.
As for `Cc1cc(C(=O)N2CCCCC2C)ccc1NCCCO` (stereo not given), the Percent Effect stood at 11.1%.
In the case of `O=C(CC1CCCC1)NCCn1ccc(-c2ccccn2)n1` it was -5.4%; in that of `Cc1nc(C)n(CC2CN(Cc3cccc4c3OCCO4)CCO2)n1` (stereo not given), 23.8%; in that of `O=C(COCc1ccccc1)N1CCC(OCc2cccnc2)CC1`, 11.5%.
Then `Cc1ccoc1C(=O)N1CC[C@H]2OCC[C@@]2(COCc2ccncc2)C1`, with -14.8%; and `CCCOc1cc(C)ccc1NC(=O)NCCC(=O)N(C)C`, with -4.42%.
